Screens as filed in PubChem BioAssay.
Hits are enriched below; roughly 21% of the tested compounds scored in any of these assays.
SARS PLpro yeast: blocks SARS-CoV papain-like protease in a yeast assay. S. cerevisiae expressing SARS-CoV PLpro, growth rescue. actives 0.19% (n = 330,000). Potency, µM (titrated, usually from 32.9 µM), for inactives: at the top dose activity, positive = growth rescue, actives largely listed as activators; calls by dose curve; note: potency is the fitted concentration of half-maximal effect; 0% is about no effect; nearly all actives have a fitted effect of over 55% in size
Shiga inhibitor: blocks Shiga toxin action in Vero cells; Vero cells, Shiga toxin protein synthesis inhibition reporter; inhibition, % at 38.7 µM; actives 9.2% (n = 290,000); AID 2315; in the data active = inhibition mostly above about 28%, no sharp cut-off; inactive = mostly below about 43%; note: 0% is about no effect
Pf growth 48h: P. falciparum growth inhibition at 48 hours (one generation). P. falciparum luciferase growth in erythrocytes, 48 h. Potency, µM (titrated, usually from 28.7 µM), without a hit: top-dose activity change, negative = inhibition, usual class: inhibitors. AID 504832. actives 5.9% (n = 310,000); note: potency is the fitted concentration of half-maximal effect; % is set by controls: 0 for no effect and ±100 for the full control effect
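Luciferase-expressing parasites in RBCs, 2% Hct / 0.1% parasitemia final; RPMI 1640 + 0.5% Albumax; 37 C, 5% CO2, one generation; luminescence read-out, lower signal = inhibition.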
Cycloheximide cs: counter-screen hit for Shiga toxin inhibitors, cycloheximide; AID 2314; actives 12% (n = 300,000); max response, %; cell reporter, cycloheximide protein synthesis inhibition counterscreen; in the data active = max response mostly above about 13%, no sharp cut-off; inactive = mostly below about 14%; note: read at 38.3 µM for the half of the compounds with a filed dose; 0% is about no effect
Pf growth 96h: inhibits malaria parasite growth, 96 h | actives 6.9% (n = 320,000) | Potency, µM (titrated, usually from 28.7 µM), for the others: at the highest dose activity change, negative = inhibition, actives largely listed as inhibitors | AID 504834 | P. falciparum luciferase reporter growth, 96 h; note: potency is the fitted concentration of half-maximal effect; % is set by controls: 0 for no effect and ±100 for the full control effect
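Compounds incubated with erythrocytes infected by luciferase-expressing P. falciparum (2% hematocrit, 0.05% parasitemia final) for 96 hours, 37 C in 5% CO2. Growth inhibition scored as decreased luciferase luminescence.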
NS1 inh: blocks influenza NS1 protein function. Potency, µM (series often up to 46.1 µM), inactives show at the highest dose activity, positive = more growth. actives 0.4% (n = 270,000). AID 2326; calls by dose curve; note: potency is the fitted concentration of half-maximal effect; actives are rising curves; nearly all actives have a fitted effect of over 50% in size
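In this qHTS, NS1 from influenza A is expressed in budding yeast, where it slows growth. Cells are switched from glucose to 2% galactose medium (pH 6.0, -URA), treated with compound, and growth recovery is read at OD600.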
Active calls of the source: *; i = inactive; ? = inconclusive; nt = not tested or not shown; + = active, no number; [ ] = another dose, or the depositor's remark. Unless noted, calls come from the whole dose curve; as a rule, active = well fitted inhibition curve with a large enough effect; inconclusive = small, poorly fitted or top-dose-only effect, or another doubt; inactive = no such curve, though single readings can be large or run the other way.

SMILES | SARS PLpro yeast | Shiga inhibitor | Pf growth 48h | Cycloheximide cs | Pf growth 96h | NS1 inh
O=C(CSc1cccc[n+]1[O-])Nc1cc(S(=O)(=O)N2CCOCC2)ccc1Cl | 15% | 13 | 17% | -2 | 0% | -2%
O=C(CN1C(=O)C2CCCCC2C1=O)Nc1cccc(C(F)(F)F)c1 (stereo not given) | -2% | nt | nt | nt | nt | nt
CCC(C)c1ccccc1NC(=S)NC(=O)c1ccco1 (stereo not given) | 4% | -1 | ? | -3 | -18% | -28%
CCOc1ccc(C2C=C(c3ccc(C)cc3)Nc3ncnn32)cc1 (stereo not given) | -11% | 6 | 10µM* | 9 | 136% | -94%
COc1ccc(NS(=O)(=O)c2cn(C)cn2)cc1OC | -7% | 16 | 28% | -1 | 3% | -8%
CN(C)c1ccc(C(C(=O)NCc2ccccc2)N(Cc2cccnc2)C(=O)c2snc(C(N)=O)c2N)cc1 (stereo not given) | 4% | -17 | ? | -3 | 13µM* | -22%
CCCCNC(=S)N1CCn2cccc2C1c1ccc(F)cc1 (stereo not given) | -10% | -6 | ? | 10 | ? | nt
O=C(COc1ccccc1)N1CCN(CC(O)COc2ccccc2)CC1 (stereo not given) | -2% | 32 | -12% | -5 | 15µM* | -1%
O=C(/C=C/Nc1ccc(Br)cc1F)c1ccccc1 | -17% | 41* | 170% | 38* | 43% | 4%
O=C(c1ccc(Oc2ccc([N+](=O)[O-])cc2)cc1)N1CCCCCC1 | -2% | 68 | 26% | 11 | 3% | -39%
CC(=O)N1c2ccc(S(=O)(=O)N3CCCCC3)cc2CC1C(=O)NCc1cccc(Cl)c1 (stereo not given) | 2% | -10 | -8% | -1 | ? | 3%
CC(NCc1ccc(Cl)cc1Cl)C(O)c1ccccc1 (stereo not given) | 3% | 43 | 1µM* | 21 | 1.5µM* | -9%
CN(C)[C@@H]1C(=O)C(C(N)=O)=C(O)[C@@]2(O)C(=O)C3=C(O)c4c(O)ccc(Cl)c4[C@@](C)(O)C3C[C@@H]12 (stereo not given in full) | 0% | -2 | -24% | 3 | ? | 6%
Cc1nn(S(=O)(=O)c2cccc([N+](=O)[O-])c2)c(C)c1S(=O)(=O)N1CCOCC1 | 5% | -6 | 15% | 12 | ? | -5%
O=C(COC(=O)c1c(Cl)cccc1Cl)Nc1ccccc1Br | -24% | 18 | ? | 26* | ? | -17%
Cc1nn2c(nc(N3CCOCC3)c3ccccc32)c1C=C(C#N)C#N | 12% | 11 | 6% | -5 | 23% | -6%
CCN1CCN(c2ccc(NC(C)=O)cc2Cl)CC1 | 15% | 7 | 0% | 1 | ? | 1%
C#CCOCCOCCOCCNc1nc(N2CCN(C(=O)Cn3cc(CC(C)O)nn3)CC2)nc(N2CCN(C(=O)[C@H]([C@@H](C)CC)n3cc(CCCN=C(N)N)nn3)CC2)n1 (stereo not given in full) | -10% | -12 | -20% | -6 | 4.7µM* | -9%
COc1ccc(CCNC(=O)[C@@H](NC(=O)N2CC(=O)Nc3ccccc32)C(C)C)cc1OC | -1% | 13 | -20% | 1 | 12µM* | -8%
COc1ccc(C(C)(C)C)cc1NC(=O)COC(=O)c1ccc([N+](=O)[O-])o1 | -26% | 31 | -12% | -2 | 22% | -54%
O=C(CSc1ncnc2c1oc1ccccc12)c1cccs1 | 2% | 42* | 55% | 23* | 114% | -4%
COc1cc(C(=O)Nc2cccc(NC(=O)c3cccs3)c2)cc(OC)c1OC | -3% | 9 | ? | -2 | 40% | -5%
CN1C(=O)C(C(=O)NC(C)(C)C)C2c3ccccc3OC13CCCCC23 (stereo not given) | -8% | -7 | ? | -2 | 106% | -6%
O=C(Nc1ccc(Cn2cccn2)cc1)c1ccc(COc2ccccc2Br)cc1 | -7% | 51 | -30% | 13 | 12µM* | 4%
Clc1ccc(CN2CCCCCC2)cc1 | -6% | 8 | 1% | 1 | ? | 9%
SMILES | SARS PLpro yeast | Shiga inhibitor | Pf growth 48h | Cycloheximide cs | Pf growth 96h | NS1 inh
O=c1c2oc3ccccc3c2[nH]c(=S)n1-c1ccc(F)cc1 | 4% | 17 | 5% | 2 | 8.3µM* | nt
CCOc1ccc(-c2ccc(SCC)nn2)cc1 | -1% | 75* | -34% | 29* | ? | -48%
CCNC(=S)N/N=C/c1cn(Cc2ccccc2F)c2ccccc12 | 30% | 24 | ? | 17* | ? | ?
Cc1cc(N/C(=N\S(=O)(=O)c2ccc(F)cc2F)c2ccccc2)no1 | 0% | 26 | 2% | 1 | nt | -10%
CC1=NN(C(=O)c2csc(C(C)C)c2)C(O)(C(F)(F)F)C1 (stereo not given) | -6% | -8 | ? | -4 | 36% | 7%
O=c1c2c3c(sc2ncn1-n1cccc1)CCCCC3 | -14% | 56* | ? | 36* | ? | 4%
Cc1c(C)c2c(OCC(=O)N3CCC[C@H]3C(=O)O)cc3c(c2oc1=O)CCC(C)(C)O3 | 2% | 8 | ? | -1 | 13µM* | ?
O=C(NCCc1ccccn1)c1ccc(OC(F)F)cc1 | -4% | 75* | 311% | 25* | 472% | nt
C=CCOC(/C=C/c1ccccc1)C[Si](C)(C)C (stereo not given) | nt | -1 | nt | 13 | nt | nt
Cc1ccc(N=Nc2c(N)nn(-c3ccccc3)c2N)cc1 | -41% | 91* | 107% | 63* | 499% | -16%
Cc1ccc(N=C2CCCN2Cc2ccccc2)c(C#N)c1 | -4% | + | 9% | 18* | ? | 0%
Cc1ccc(-n2c(=S)[nH]c3c(oc4ccccc43)c2=O)cc1C | 17% | 27* | 41% | 13* | 17% | 15%
CS(=O)(=O)NCCOc1ccc(S(=O)(=O)NCCOc2ccccc2)cc1 | 1% | -23 | 10µM* | 8 | 31% | nt
CC1CN(S(=O)(=O)c2cccc(-c3cn4cccnc4n3)c2)CC(C)O1 (stereo not given) | 0% | -13 | 7.4µM* | 7 | 4% | ?
COc1ccc(N2CC(C(=O)Nc3nnc(SCC(=O)NC4CCCC4)s3)CC2=O)cc1 (stereo not given) | 4% | 8 | -12% | 8 | 6.6µM* | 7%
COc1cccc(CNC(=O)CCC2CCCN(C(=O)c3cc(C)on3)C2)c1 (stereo not given) | 0% | 14 | 15% | -1 | 46% | 5%
CCNC(=S)Nc1ccccc1-c1ccccc1 | 6% | 14 | ? | -1 | 21% | -5%
COc1cccc(NC(=O)CSc2nnc(NC(=O)c3ccco3)s2)c1 | 0% | 14 | 52% | 11 | 56% | -11%
Cc1oc2cc3oc(=O)c(CCC(=O)NC4CC4)c(C)c3cc2c1C | -2% | 1 | ? | -4 | ? | 9%
N#C/C(=C\c1ccc(Sc2ccccc2)o1)c1nc2ccccc2[nH]1 | 1% | 127* | ? | 41* | 1µM* | -5%
O=C(O)c1cccc(N/N=C/c2ccc(-c3ccccc3)cc2)c1 | 0% | 191* | i | 67* | 331% | nt
O=C(NCc1ccc2c(c1)OCO2)c1n[nH]c(=O)c2ccccc12 | 0% | -23 | 10% | -2 | 5% | nt
